# Results filed as inconclusive are left out. The source made the active and inactive calls. The calls were made as follows: active = hit-call score of the fitted dose curve at least 0.9, where 1 is the maximum; inconclusive = response in the unintended direction; inactive = score below 0.9.
# Molecular target: guinea pig Sigma Receptor, Non-selective Binding, SIGMAR1 (gene 100135589) (UniProt Q60492)
# Assay: NVS_OR_gSIGMA_NonSelective: NovaScreen (NVS) Nuclear Receptor Binding Assay for guinea pig Sigma Receptor, Non-selective Binding (AID 2283367)
# In short: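 Radioligand displacement on guinea pig brain membranes, read by filter-based scintillation counting 1 h after dosing. Loss of signal versus DMSO; initial duplicate single-point screen at 25 uM, actives followed in concentration series.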
# guinea pig Sigma Receptor, Non-selective Binding, SIGMAR1 (gene 100135589), sequence (Q60492 whole entry, looked up): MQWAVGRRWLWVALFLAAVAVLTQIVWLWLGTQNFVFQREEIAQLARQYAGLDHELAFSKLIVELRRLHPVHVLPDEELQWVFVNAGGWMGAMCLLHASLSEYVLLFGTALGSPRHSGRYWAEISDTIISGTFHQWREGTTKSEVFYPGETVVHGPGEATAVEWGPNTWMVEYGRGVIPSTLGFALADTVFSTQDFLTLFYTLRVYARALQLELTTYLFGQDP
SMILES,outcome,AC50
CSC(=O)c1c(C(F)F)nc(C(F)(F)F)c(C(=O)SC)c1CC(C)C,inactive,
Cn1c(-c2ccccc2)cc(-c2ccccc2)[n+]1C,,0.133 µM (active)
CC1(C)CON(Cc2ccccc2Cl)C1=O,,15.2 µM (active)
CCN(CC)C(=O)C(C)Oc1cccc2ccccc12 (stereo not given),,18.8 µM (active)
N#CN=C1SCCN1Cc1ccc(Cl)nc1,inactive,

# Tested on: guinea pig Dopamine Transporter (DAT), gene 100714898
# Assay: NVS_TR_gDAT: NovaScreen (NVS) Transporter Assay for guinea pig Dopamine Transporter (DAT) (AID 2283369);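 also: active compounds lower bound radioligand signal relative to DMSO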
# In short: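 Guinea pig striatal membranes, cell-free radioligand binding with filter-based scintillation counting, read 2 h after dosing. Loss of signal versus DMSO baseline; single-concentration primary (25 uM) then concentration-response up to 50 uM.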
SMILES,outcome,AC50
CCOc1cc(C(C)(C)C)ccc1C1COC(c2c(F)cccc2F)=N1 (stereo not given),inactive,
CC1(C)CCC(=Cc2ccc(Cl)cc2)C1(O)Cn1cncn1 (stereo not given),,1.19 µM (active)
Cc1cc(C)nc(Nc2ccccc2)n1,,22 µM (active)
CC1(C)C(C(=O)OC(C#N)c2cccc(Oc3ccccc3)c2)C1(C)C (stereo not given),,15.8 µM (active)

# Molecular target: Peroxisome proliferator-activated receptor gamma (Homo sapiens) (UniProt P37231)
# Assay: NVS_NR_hPPARg: NovaScreen (NVS) Nuclear Receptor Binding Assay for human Peroxisome Proliferator-activated Receptor gamma (PPARg) (AID 2283370)
# In short: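 Cell-free fluorescence polarization binding to human PPARg protein, read 2 h after dosing. Primary screen in duplicate at 25 uM, actives followed in concentration series; loss of signal relative to DMSO scored.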
# Peroxisome proliferator-activated receptor gamma (Homo sapiens), sequence (P37231 whole entry, looked up): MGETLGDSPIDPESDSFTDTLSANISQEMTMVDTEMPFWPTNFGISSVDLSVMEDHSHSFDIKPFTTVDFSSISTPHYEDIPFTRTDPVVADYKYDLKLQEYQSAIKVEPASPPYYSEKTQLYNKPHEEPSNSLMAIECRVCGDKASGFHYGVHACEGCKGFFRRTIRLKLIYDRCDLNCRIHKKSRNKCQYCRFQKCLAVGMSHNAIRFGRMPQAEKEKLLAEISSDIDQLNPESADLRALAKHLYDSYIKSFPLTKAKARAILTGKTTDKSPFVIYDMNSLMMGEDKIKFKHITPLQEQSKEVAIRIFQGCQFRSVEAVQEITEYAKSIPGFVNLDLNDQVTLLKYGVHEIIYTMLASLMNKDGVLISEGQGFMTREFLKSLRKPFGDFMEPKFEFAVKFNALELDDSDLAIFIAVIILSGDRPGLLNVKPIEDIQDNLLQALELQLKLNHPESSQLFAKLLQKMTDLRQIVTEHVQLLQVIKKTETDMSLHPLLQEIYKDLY
row,SMILES,outcome
1,CCCC(=NOCC)C1=C(O)CC(CC(C)SCC)CC1=O (stereo not given),inactive
2,Cc1c(COC(=O)[C@@H]2[C@H](/C=C(\Cl)C(F)(F)F)C2(C)C)cccc1-c1ccccc1,inactive
3,O=C1C2CC=CCC2C(=O)N1SC(Cl)(Cl)Cl (stereo not given),inactive
4,CCSC(=O)N1CCCCCC1,inactive
5,CC(C)NC(=O)N1CC(=O)N(c2cc(Cl)cc(Cl)c2)C1=O,inactive
6,Cc1cc(C)nc(Nc2ccccc2)n1,inactive
7,COCC(C)N(C(=O)CCl)c1c(C)csc1C (stereo not given),inactive
8,CCNP(=S)(OC)O/C(C)=C/C(=O)OC(C)C (stereo not given),inactive
9,Nc1c(Cl)c(F)nc(OCC(=O)O)c1Cl,inactive
10,COCC(=O)N(c1c(C)cccc1C)C(C)C(=O)OC (stereo not given),inactive
11,N#Cc1c[nH]cc1-c1cccc2c1OC(F)(F)O2,inactive

# Source: PubChem BioAssay (EPA / NIEHS)
